High-throughput results as filed in PubChem.
LmPK inh: qHTS Assay for Inhibitors of Leishmania Mexicana Pyruvate Kinase (LmPK) | purified LmPK, Kinase-Glo ATP luminescence, 1 h | 290,000 tested, 0.37% active | Q27686 | Potency, µM (top dose mostly 57.5 µM), most hits filed as inhibitors
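Purified LmPK (0.1 nM) with 0.5 mM PEP and 0.1 mM ADP in imidazole buffer pH 7.2 with MgCl2/KCl, 1 h at room temperature. ATP formed was read by luciferase luminescence and normalized to no-enzyme and uninhibited controls.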
RE007 growth inh: qHTS Assay for Inhibitors of the HIV-1 protein Vpr; S. pombe RE007 Vpr strain, BacTiter-Glo ATP luminescence, 24 h; Potency, µM (highest dose often 92.2 µM), actives largely listed as inhibitors; 360,000 tested, 0.21% active; active = well fitted falling curve with a large enough effect; inconclusive = small, poorly fitted or top-dose-only effect; inactive = no such curve, though single readings can be large or run the other way; note: nearly all actives have a fitted effect of over 50% in size
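Fission yeast RE007 carrying one integrated HIV-1 vpr copy, seeded at OD 0.01 in PMG+AL medium with 23 nL pinned compound. Grown 24 h at 30 degrees; viability read by BacTiter-Glo luminescence after 5 min.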
TbPYK inhibitor: qHTS of Trypanosoma Brucei Inhibitors; TbPYK enzyme, Kinase-Glo Plus ATP luminescence, 45 min; Potency, µM (top dose mostly 76.8 µM), hits mostly inhibitors; 410,000 tested, 0.12% active; note: nearly all actives have a fitted effect of over 50% in size
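Enzyme and substrate buffer are dispensed first and compound is pin-transferred. ADP at 130 uM final then starts the reaction, which runs 45 min at room temperature. Detection reagent is added for 10 min before luminescence is imaged.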
Giardia FBPA inh: qHTS Assay for Inhibitors of Fructose-1,6-bisphosphate Aldolase from Giardia Lamblia; Potency, µM (series often up to 59.6 µM), most hits filed as inhibitors; 290,000 tested, 0.71% active; A8B2U2; purified Giardia FBPA; note: nearly all actives have a fitted effect of over 55% in size
Target sequence (A8B2U2 whole entry, looked up): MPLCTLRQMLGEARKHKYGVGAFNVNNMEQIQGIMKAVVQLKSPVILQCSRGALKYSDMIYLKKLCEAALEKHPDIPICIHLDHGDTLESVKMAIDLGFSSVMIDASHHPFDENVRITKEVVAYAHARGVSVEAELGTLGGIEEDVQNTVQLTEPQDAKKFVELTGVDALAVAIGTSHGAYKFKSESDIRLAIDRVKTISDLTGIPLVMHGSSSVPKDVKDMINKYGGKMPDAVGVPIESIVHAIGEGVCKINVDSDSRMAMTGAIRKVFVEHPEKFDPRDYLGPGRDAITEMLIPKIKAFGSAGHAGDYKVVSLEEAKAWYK
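40 nM FBPA preincubated 10 min at RT with compound (up to 57.5 uM final), then substrate plus GAPDH/TPI/NAD/arsenate coupling and diaphorase/resazurin added. Fluorescence read after 20 min at RT, 525/598 nm.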
Sm TGR inh: qHTS Assay for the Inhibitors of Schistosoma Mansoni Peroxiredoxins | Schistosoma mansoni thioredoxin glutathione reductase (TGR), Q962Y6 | purified TGR, DTNB reduction, TNB absorbance 405 nm | Potency, µM (doses to about 114 µM), actives largely listed as inhibitors | 360,000 tested, 3% active | AID 485364, 2010; note: nearly all actives have a fitted effect of over 60% in size
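Kinetic colorimetric format: TGR-catalysed, NADPH-driven DTNB reduction monitored via TNB absorbance. Enzyme dispensed at 20 nM; compound exposure 15 min at room temperature before reaction start.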
A number is an active result; . = inactive; ? = inconclusive; / = no result shown; [ ] = remark or other dose. The list is not random: actives were taken first. Their share in the collection is about 3.3%. Unless noted, calls come from the whole dose curve; as a rule, active = well fitted curve in the direction sought with a large enough effect; inconclusive = small, poorly fitted or top-dose-only effect, or another doubt; inactive = no such curve, though single readings can be large; an effect the other way counts as inactive or inconclusive.

SMILES | LmPK inh | RE007 growth inh | TbPYK inhibitor | Giardia FBPA inh | Sm TGR inh
CC(C)C[C@@H]1NC(=O)[C@H](Cc2ccc(O)cc2)NC(=O)c2cc([N+](=O)[O-])cc(I)c2NCCC[C@@H](C(N)=O)NC1=O | . | . | . | . | .
O=C(O)CCN1C(=O)/C(=C\c2ccc(-c3nc4ccccc4s3)o2)SC1=S | . | . | . | . | 50µM
COc1ccc(OC)c(NC(=O)c2c(NC(=O)CNCc3ccco3)sc3c2CCC3)c1 | . | . | . | . | .
CC(=O)Nc1cccc(-c2ccnc3c2CC(C(=O)NCC2CC2)O3)c1 (configuration not stated) | / | . | . | / | /
CCN1CCOC(=O)C1CC(=O)Nc1cccc(OC)c1 (configuration not stated) | / | / | . | / | 17.8µM
O=C(NCC1CC1)c1ccc2c3n(nc2c1)-c1ccccc1CO3 | 14µM | . | ? | . | .
CC1=NN(c2ccccc2)C(=O)/C1=C\C=C\c1ccccc1 | . | . | . | . | .
Cc1nc2sc(-c3ccccc3)cc2c(=O)n1-n1cccc1 | . | . | . | . | .
COc1cc2c(cc1OC)CN(CC(=O)Nc1ccc(C#N)cc1)CC2 | . | . | . | . | .
CN(C)S(=O)(=O)c1cccc(NC(=S)Nc2ccc(Cl)cc2Cl)c1 | . | . | . | . | 8.91µM
CC(C)Cn1c(S(=O)(=O)O)nc2ccccc21 | . | . | . | . | .
Cc1nc(SCC(=O)NCc2ccco2)c2c3c(sc2n1)CCCC3 | . | . | . | . | .[11.4 µM]
FCCCOc1ccc(-c2ccnc3ncnn23)cc1 | . | . | . | . | /
COc1ccccc1NC(=O)c1c(NCc2ccc(C)o2)sc2c1CCCCC2 | / | / | ? | / | 2µM
Cc1ccc(C)c(NC(=O)c2nc(S(=O)(=O)Cc3ccc(F)cc3)ncc2Cl)c1 | / | / | . | / | 2.51µM
Oc1cccc(/C=N/c2c(-c3ccco3)nc3ccccn23)c1 | ? | . | . | ? | 35.5µM
O=C(CN1CCN(S(=O)(=O)c2ccccc2[N+](=O)[O-])CC1)Nc1ccc(N2CCOCC2)cc1 | . | . | . | . | .
C=CCSc1nccc(-c2nn(-c3ccc(C)cc3)ccc2=O)n1 | . | . | . | . | .
O=c1[nH]c(Nc2ccccc2Cl)cc2ccccc12 | / | . | . | / | /
CC(c1ccon1)N(C)Cc1cn(C)nc1-c1cccc(Cl)c1 (configuration not stated) | . | . | . | . | 28µM
O=C(N/N=C/c1ccco1)c1ccc(OCc2ccccc2)cc1 | . | . | . | . | .
O=C(O)CCc1ccc(-c2cccs2)n1NC(=O)c1cccs1 | . | . | . | . | ?
O=C(/C=C/c1ccco1)NC(=S)Nc1ccccc1N1CCOCC1 | . | . | . | . | 32µM
COc1cc(OC)cc(C(=O)NCc2n[nH]c(=S)n2-c2ccccc2OC)c1 | ? | . | 11µM | . | .
O=C(OCC(=O)N1c2ccccc2Sc2ccccc21)C1CC(=O)N(Cc2ccco2)C1 (configuration not stated) | . | . | . | . | 28.2µM
SMILES | LmPK inh | RE007 growth inh | TbPYK inhibitor | Giardia FBPA inh | Sm TGR inh
CCN(CCO)c1ccc(NC(=S)Nc2cccc(S(=O)(=O)N(C)C)c2)cc1 | . | . | . | 7.92µM | 39.8µM
COC(=O)CCc1ccc(O)cc1 | . | . | . | . | .
CCCC(=O)NC(=S)Nc1cccc2c(O)cccc12 | . | . | . | . | 14µM
O=C(CSc1ccc(Cl)cc1)N/N=C/c1ccc([N+](=O)[O-])o1 | . | . | . | . | 5.62µM
Fc1cccc(Cl)c1/C=N/Nc1ccccn1 | . | . | . | . | .
Cc1cc(C)c(CN2CCN(CCCn3ccc(NC(=O)OCc4ccccc4)nc3=O)CC2)c(C)c1 | / | . | . | / | /
CCCN(C(=O)CSc1cc(-c2ccccc2)c2ccc(OC)cc2n1)C1CCS(=O)(=O)C1 (configuration not stated) | . | . | . | . | .
CCN1CCN(C(=O)c2cc(-c3ccc(Cl)s3)nc3ccccc23)CC1 | . | . | . | . | ?
O=C(Nc1ccc(F)cc1F)c1ccc(-n2cccn2)c([N+](=O)[O-])c1 | . | . | . | . | 44.7µM
O=C(/C=C/c1ccc(F)cc1)NC(=S)N1CCOCC1 | . | . | . | . | .
CCOC(=O)c1[nH]c2ccccc2c1NC(=O)c1ccc(S(=O)(=O)N(C)C)cc1 | . | . | . | . | .
Cc1ccc(CN(C)C(=O)c2cccc(S(=O)(=O)N3CCc4ccccc4C3)c2)o1 | / | . | ? | / | 28µM
Cc1cc(Nc2ccccc2Cl)n2nc(-c3ccco3)nc2n1 | / | / | . | / | ?
CCC(Sc1nc(-c2ccc(F)cc2)nc2c1Cc1c(CO)cnc(C)c1O2)C(=O)Nc1ccc(F)cc1 (configuration not stated) | / | / | . | / | .
COCCNC(=S)Nc1ccc2nc(N3CCCC3)cc(C)c2c1 | . | . | . | . | 44.7µM
O=C(COc1ccccc1)NCCSCc1ccco1 | . | . | . | . | 25µM
O=C(N/C(=C/c1ccco1)C(=O)N1CCOCC1)c1cccs1 | . | . | . | . | /
CN(C)c1ccc(/C=N/NC(=O)c2ccnn2C)cc1 | 8.9µM | . | ? | . | .
CCN1CCN(C(=O)c2cc(-c3ccco3)nc3ccccc23)CC1 | / | . | . | / | 28.2µM
O=C(Oc1cccc2cccnc12)c1ccco1 | . | 28.2µM | . | . | .
CC1CCN(CC(CS(=O)(=O)c2ccc([N+](=O)[O-])cc2)N2CCC(C)CC2)CC1 (configuration not stated) | . | . | . | . | 2.51µM
CCOc1ccc(NC(=O)Cn2sc3nc(C)cc(C)c3c2=O)cc1 | . | . | 5.62µM | . | .
COc1ccc(C2C=C(c3ccccc3)Nc3nc(NC(=O)c4ccc(C)cc4)nn32)cc1 (configuration not stated) | / | / | . | / | .
CCn1c(SCC(=O)c2ccc(CNC(C)=O)o2)nnc1-c1cccs1 | . | . | . | . | ?
Cc1cc(Cl)ccc1N(CC(=O)NCCSCc1ccco1)S(C)(=O)=O | . | . | . | . | 18µM
Cc1cccc(-c2nc(CS(=O)CC(=O)NCCc3ccccc3)c(C)o2)c1 (configuration not stated) | . | . | . | . | .
Cc1nc2ccc(S(=O)(=O)NCC(=O)N3CCc4ccccc4C3)cc2s1 | . | . | . | . | .
